Only some compounds are listed: those with a hit (about 3.4% of all), similar ones and a draw of the others.
FBW7 activator: activators of human E3 ligase FBW7; Q969H0; AlphaScreen FBW7–phospho-cyclin E peptide binding, activator screen; normalized activity (activation), % at 26.1 µM; 0.13% of 650,000 active; in the data active = normalized activity above about 1.9%;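 also: purified mutant Fbw7 with reduced substrate affinity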
MITF inh: inhibitors of human MITF | O75030 | AlphaScreen MITF homodimerization, bead proximity signal | inhibition, % at 2.6 µM | 0.91% of 650,000 active; in the data active = inhibition above about 50%;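 also: 0% = vehicle wells with protein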
TEAD-YAP inh: TEAD-YAP interaction inhibition | HEK-TIYL cells, TEAD-Gal4/YAP UAS-luciferase luminescence | inhibition, % at 9.12 µM | 1.4% of 640,000 active | AID 1259422; in the data active = inhibition above about 32%;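 also: 0% = median of test compound wells and 100% = reference inhibitor wells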
GPR151 activ: activates the human receptor GPR151. Q8TDV0. 1% of 650,000 active. AID 1508602. PathHunter beta-arrestin GPR151 cells, luminescence. activation, % at 11.2 µM; in the data active = activation above about 4.9%;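 also: 0% = median of compound wells and 100% = cells with positive control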
Target sequence (Q8TDV0 whole entry, looked up): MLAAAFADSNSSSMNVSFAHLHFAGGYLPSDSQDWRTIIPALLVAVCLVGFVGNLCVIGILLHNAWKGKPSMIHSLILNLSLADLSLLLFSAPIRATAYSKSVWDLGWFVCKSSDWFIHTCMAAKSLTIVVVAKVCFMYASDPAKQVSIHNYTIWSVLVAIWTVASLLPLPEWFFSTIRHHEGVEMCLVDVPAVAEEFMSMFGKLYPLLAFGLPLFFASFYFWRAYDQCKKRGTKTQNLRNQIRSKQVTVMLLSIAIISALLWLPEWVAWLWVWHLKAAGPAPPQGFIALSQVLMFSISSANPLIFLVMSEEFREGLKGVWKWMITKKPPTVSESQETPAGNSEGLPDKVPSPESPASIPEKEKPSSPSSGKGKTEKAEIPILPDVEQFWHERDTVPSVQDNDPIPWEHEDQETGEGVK
GPR151 confirm: confirmation of human GPR151 activators. shares compounds with GPR151 activ. GPR151 PathHunter beta-arrestin cells, luminescence, 90 min; % of EA-reagent control over plate median. activation, % at 11.2 µM. 6,700 tested, under 10 active. AID 1508609;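 active = mean percent activation across replicates above the confirmation screen cutoff of 4.91%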
GPR119 counter: activates human GPR119 in a GPR151 counter-screen | GPR119 PathHunter beta-arrestin cells, luminescence, 90 min; 0 = compound-well median, 100 = enzyme-acceptor control | shares compounds with GPR151 activ | activation, % at 11.2 µM | 0.3% of 6,700 active;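 active = mean percent activation in the counterscreen above 29.09%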;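 also: counterscreen on off-target GPR119 to flag nonselective hits from the GPR151 activator screen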
An asterisk follows results filed as active.

For COC(=O)c1c(C(=O)OC)c2n(c1C)Cc1ccccc1C2 the results were FBW7 activator 0, MITF inh -4, TEAD-YAP inh 3 and GPR151 activ 0.
`OCCNCCCCOc1ccc(OCc2ccccc2)cc1` gave FBW7 activator 0, MITF inh 5, TEAD-YAP inh 6, GPR151 activ 6.2*, GPR151 confirm 0 and GPR119 counter -18.
`CCN1C(=O)Cc2ccccc21` gave FBW7 activator 0, MITF inh -1, TEAD-YAP inh 5, GPR151 activ 6.7*, GPR151 confirm -1 and GPR119 counter -13.
`CC(C)(C)c1nn2cnnc2n(/N=C/c2ccccc2O)c1=O` gave FBW7 activator 0, MITF inh 10, TEAD-YAP inh 1, GPR151 activ 5.9*, GPR151 confirm -1 and GPR119 counter -6.
Screening COC(=O)C1=C(O)/C(=C/c2cc(C)n(-c3cc(C)ccc3C)c2C)N=C1C returned FBW7 activator 0, MITF inh -9, TEAD-YAP inh 9, GPR151 activ 5.2*, GPR151 confirm -1 and GPR119 counter -8.
Screening COc1cccc(/C=N/NC(=O)CNc2cccc3ccccc23)c1 returned FBW7 activator 0, MITF inh 12, TEAD-YAP inh 5 and GPR151 activ 2.
`CC1CN(C(=O)N2CCC(C(=O)O)CC2)c2ccccc2S1` (stereo unspecified) gave FBW7 activator 0, MITF inh 1, TEAD-YAP inh -13 and GPR151 activ -1.
For O=C(CN1Cc2ccccc2OC(c2ccccc2F)C1)N1CCCC1c1n[nH]c(=O)[nH]1 (stereo unspecified) the results were FBW7 activator 0, MITF inh -11, TEAD-YAP inh -8, GPR151 activ 7.5*, GPR151 confirm 0 and GPR119 counter 2.
For CCc1nc(SCc2cccnc2)c2c(=O)n(C)c(=O)n(C)c2n1 the results were FBW7 activator 0, MITF inh 4, TEAD-YAP inh 6, GPR151 activ 8.2*, GPR151 confirm 0 and GPR119 counter 4.
`CC(=O)NC1=NC(=O)/C(=C/c2cc(C)n(-c3ccc4c(c3)OCO4)c2C)S1` gave FBW7 activator 0, MITF inh 2, TEAD-YAP inh 4 and GPR151 activ 0.
For COC(=O)C1=C(C)N(c2cccc(OC)c2)C(=O)/C1=C\c1ccco1 the results were FBW7 activator 0, MITF inh 4, TEAD-YAP inh -16 and GPR151 activ 1.
CN(CC(=O)Nc1ccc(Cl)cc1)CC(=O)Nc1ccc(C(N)=O)cc1 was read as FBW7 activator 0, MITF inh -6, TEAD-YAP inh 4, GPR151 activ 5.4*, GPR151 confirm 0 and GPR119 counter -9.
For O=C(CSc1nc2ccc([N+](=O)[O-])cc2s1)N1CCOCC1 the results were FBW7 activator 0, MITF inh 10, TEAD-YAP inh 6 and GPR151 activ 2.
Screening COc1cc(/C(C)=N/NC(=O)c2cc(-c3cccc4ccccc34)n[nH]2)ccc1O returned FBW7 activator 1, MITF inh 9, TEAD-YAP inh -49 and GPR151 activ 0.
Screening Cc1cccc(C(=O)Nc2cccc(C(=O)Nc3ccccc3C(=O)O)c2)c1 returned FBW7 activator 0, MITF inh 1, TEAD-YAP inh -13 and GPR151 activ 0.
Screening COc1ccc(-c2cn3nc(N4CCCC(C(=O)O)C4)sc3n2)cc1 (stereo unspecified) returned FBW7 activator 0, MITF inh 42, TEAD-YAP inh -4 and GPR151 activ 0.
For O=S(=O)(c1ccc(Oc2ccc(S(=O)(=O)N3CCC4(CC3)OCCO4)cc2)cc1)N1CCC2(CC1)OCCO2 the results were FBW7 activator 0, MITF inh -6, TEAD-YAP inh 5, GPR151 activ 8.5*, GPR151 confirm 0 and GPR119 counter 0.
Screening CC(=O)Nc1ccccc1NC(=O)C(Cl)(Cl)Cl returned FBW7 activator 0, MITF inh 14, TEAD-YAP inh 10 and GPR151 activ 1.
CC(=O)NC1(C(F)(F)F)N=C(c2ccc(C)cc2)NC1=O (stereo unspecified) was read as FBW7 activator 0, MITF inh 9, TEAD-YAP inh 4 and GPR151 activ 2.
